# Compounds with a hit are over-represented: about 2.6% of the library has one in this group of screens.
# HEK293 tox: cytotoxicity counter-screen for GLP-1 receptor inverse agonists. HEK293 cAMP-luciferase reporter cells, luminescence, 24 h. Potency, µM (series often up to 38.3 µM), usual class: inhibitors. 410,000 compounds, 0.13% hits;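 also: loss of luciferase light is scored as toxicity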
#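 Seeding density was 200 cells/uL; after overnight-length (12 h) culture, 23 nL compounds went on for 24 h at 37 °C. Readout used a luciferase detection reagent, luminescence taken after 12 min at room temperature.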
# GLP-1R agonist: agonists of human GLP-1 receptor; P43220; HEK293 GLP-1R CRE-luciferase, luminescence, 4-6 h; cells express a hypersensitive GLP-1R form; Potency, µM (titrated, usually from 45.6 µM), usual class: activators; 380,000 compounds, 0.007% hits; AID 624172
# Target sequence (P43220 whole entry, looked up): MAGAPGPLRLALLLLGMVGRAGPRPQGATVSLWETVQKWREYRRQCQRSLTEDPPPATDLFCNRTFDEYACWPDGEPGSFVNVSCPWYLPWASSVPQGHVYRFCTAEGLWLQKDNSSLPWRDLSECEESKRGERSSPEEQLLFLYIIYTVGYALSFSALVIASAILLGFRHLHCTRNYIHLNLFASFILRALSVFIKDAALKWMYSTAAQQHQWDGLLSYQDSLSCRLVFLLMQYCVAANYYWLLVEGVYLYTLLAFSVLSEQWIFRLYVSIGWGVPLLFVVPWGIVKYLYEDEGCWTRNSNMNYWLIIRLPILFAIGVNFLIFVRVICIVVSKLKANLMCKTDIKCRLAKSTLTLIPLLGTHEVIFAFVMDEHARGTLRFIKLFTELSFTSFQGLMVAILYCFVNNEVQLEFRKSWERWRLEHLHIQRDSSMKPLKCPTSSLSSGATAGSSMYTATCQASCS
# BRCA1 expr act: increases BRCA1 expression. MCF7-BRCA1-FFLuc reporter, luminescence, 48 h; response scale: scaled: vehicle 0%, 10 µM genistein 100%. Potency, µM (top dose mostly 46.1 µM), hits mostly activators. 380,000 compounds, 1.1% hits. AID 624202; also: nearly all actives have a fitted effect of over 80% in size
#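 48 h compound treatment of MCF7-BRCA1-FFLuc cells (phenol-red free MEM, 37 °C), then 15 min with luciferase substrate and luminescence imaging.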
# GLP1R inv ag: acts as inverse agonist at human GLP-1 receptor; AID 624417; P43220; HEK293 GLP-1R CRE-luciferase, luminescence, 24 h; GLP-1R form is constitutively active; 410,000 compounds, 1.6% hits; Potency, µM (doses to about 38.3 µM), hits mostly inhibitors; also: nearly all actives have a fitted effect of over 55% in size
#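 Stable HEK293 clone (constitutively active GLP-1R + cAMP-response luciferase); 200 cells/uL plated, 12 h pre-culture, compound 24 hr, 37 deg C/5% CO2; detection reagent 12 min RT; luminescence.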
# Hits are given with their value; - = inactive; ? = inconclusive; . = not tested or not shown. Calls follow the shape of the dose curve; as a rule, active = well fitted curve in the direction sought with a large enough effect; inconclusive = small, poorly fitted or top-dose-only effect, or another doubt; inactive = no such curve, though single readings can be large; an effect the other way counts as inactive or inconclusive.
SMILES,HEK293 tox,GLP-1R agonist,BRCA1 expr act,GLP1R inv ag
COc1ccc(N=Nc2ccc(CO)cc2)cc1,-,-,?,-
CCN1CCN(Cc2ccc(NC(=O)Nc3ccc(SC)cc3)cc2)CC1,?,-,-,7.94µM
CCc1cccc(C)c1NC(=O)c1cnn(-c2ccc(F)cc2)c1-n1cccc1,-,-,-,?
CC(C)(CNC(=O)c1ccc(-c2ccccc2Cl)o1)N1CCOCC1,-,-,10µM,?
Cc1c(C(=O)N(Cc2ccccc2)Cc2cccs2)cnn1-c1ccc(Cl)cc1,?,-,-,5.62µM
C=CC[C@H](CC(=O)N(CCO)Cc1ccccc1)C(=O)NC[C@@H](OC(=O)[C@@H](CC=C)Cc1ccc(F)cc1)c1ccccc1,-,-,-,3.16µM
Cc1ccc2c(CNCc3ccco3)cc(=O)oc2c1,-,-,7.94µM,-
Cc1ccc(OCCNC(=O)c2ccc(COc3ccccc3)o2)cc1,-,-,-,?
O=C(Cc1ccccc1)Nc1ccc(NC(=O)c2ccco2)nc1,-,-,5.6µM,-
Cc1c(C(=O)O)cccc1-c1ccc(C=O)o1,-,-,7.9µM,-
Brc1ccc(-c2nc(-c3ccncc3)no2)cc1,-,-,?,-
O=C(Cn1ncc2ccsc2c1=O)N1CCN(c2ccc(Cl)cc2)CC1,-,-,-,-
O=C(Nc1ccc(OC(F)F)cc1)Nc1cccc(C(F)(F)F)c1,?,-,-,4.5µM
COc1ccc(Cl)cc1NC(=O)C(C)n1nnc2sc3c(c2c1=O)CCCC3 (stereo not drawn),-,.,.,-
COc1ccc(C(=O)c2c(C(F)(F)F)oc3c2C(=O)c2ccccc2C3=O)cc1,-,-,-,7.1µM
Cc1ccc(C(=O)N2CCC(c3c[nH]c4ccccc34)(c3c[nH]c4ccccc34)CC2)cc1,-,.,-,?
CCOC(=O)c1ccc(N/C=C/C(=O)c2ccccc2)cc1,-,-,12.6µM,-
COc1ccccc1CNC(=O)Cc1ccc(OC)c(OC)c1,-,-,-,-
CCOc1ccc(NC(=O)NCCN2CCN(c3cc(Cl)ccc3C)CC2)cc1,-,-,-,-
CN(C)c1cccc(-c2nnc(SCC(=O)NCc3ccco3)n2C)c1,.,.,-,.
CCOC(=O)Cc1ccc(NC(=O)NC(C)c2c(-n3cccc3)sc(C)c2C)cc1 (stereo not drawn),-,.,.,?
Cc1ccc(CNC(=O)C(Cc2ccccc2)n2cccc2)cc1 (stereo not drawn),-,-,-,?
Cc1c(Cl)c([N+](=O)[O-])nn1Cc1ccc(C(=O)N/N=C\c2cccc(Br)c2)o1,-,-,-,10µM
COc1cc(OC)c(OC)cc1/C=C/c1nc2ccccc2o1,.,.,-,.
CN(C)/C=C1\SC(=S)N(c2ccc(F)cc2)C1=O,?,-,-,-
SMILES,HEK293 tox,GLP-1R agonist,BRCA1 expr act,GLP1R inv ag
Cc1cccc(NC(=O)COC(=O)c2cccs2)c1C,-,-,-,-
CC1(C(=O)Nc2ccccc2Cc2ccccc2)CCN1CCc1ccccc1 (stereo not drawn),-,-,-,12.6µM
COc1cc2c(cc1N)-c1ccc(N)cc1C2=O,-,-,10µM,-
O=C(NCc1cccs1)Nc1cc(Cl)ccc1Cl,10µM,-,-,?
Cc1cccc(C)c1NS(=O)(=O)c1c(C(=O)N2CCCCC2)c(C)n(C)c1C,-,-,-,-
Cc1cnc2c3c(cc(Cl)c2c1)-c1ccccc1S(=O)(=O)N3,.,.,-,.
CCOc1ccc(S(=O)(=O)Nc2ccc(Cl)cn2)c(C)c1C,-,-,-,11µM
O=C(CSc1ncc(-c2ccc(F)cc2)[nH]1)N1CCCCC1,-,-,11µM,-
Cc1ccc(NC(=O)COc2coc(CN3CCN(c4ccccc4)CC3)cc2=O)cc1,-,-,-,-
COc1ccc(C2C=C(c3ccccc3)Nc3nc(NC(=O)/C=C/c4ccccc4OC)nn32)cc1 (stereo not drawn),-,.,.,-
COC(=O)c1cnn(-c2ccc(C(=O)Nc3cccc(C(C)=O)c3)cc2)c1N,-,.,.,-
Cc1sc(-c2cc3c([nH]c2=O)CC(c2ccccc2)CC3=O)nc1-c1ccc(Cl)cc1 (stereo not drawn),?,.,.,1.3µM
O=S(=O)(c1ccc(F)cc1)N1CCN(c2nc(-c3cccs3)nc3ccccc23)CC1,.,.,-,.
CC(C)c1cc(C(=O)Nc2cc(Cl)ccc2O)no1,-,-,?,-
O=C(CSc1cccc[n+]1[O-])c1ccccc1Br,0.794µM,-,-,?
Cc1cccc(C(=O)NNC2=C(C(=O)C(F)(F)F)CCC2)c1O,?,-,-,2.82µM
C[C@@H](CO)NC(=O)c1ccc2c3n(nc2c1)-c1ccccc1CO3,-,-,?,3.55µM
COc1ccc(CCNC(=O)C2CC2)cc1OC,-,-,-,-
CCOc1ccc2nc(NC(=O)C(CC)Sc3nc(C)cc(=O)[nH]3)sc2c1 (stereo not drawn),-,-,5.6µM,-
Cc1ccc(O)c(CNc2nc3ccccc3n2C(C)C)c1,-,-,-,?
Cc1cc(Sc2ccc(Cl)cc2)nc2ccccc12,-,.,.,-
Cc1cc(C)c(S(=O)(=O)Nc2ccc(-c3ccc(N4CCCCC4)nn3)cc2)cc1C,-,.,.,-
N/C(=C\c1ccccc1)c1ccncc1,.,.,-,.
O=C(/C=C/c1cccc(Cl)c1)NCc1cccs1,-,-,-,-
CCOc1ccccc1NC(=O)N1CCN(S(=O)(=O)c2ccc3c(ccn3C)c2)CC1,-,-,-,-
SMILES,HEK293 tox,GLP-1R agonist,BRCA1 expr act,GLP1R inv ag
CC1(Cc2cc(Cl)ccc2C(F)(F)F)C(=O)Nc2ccc(-c3ccc(F)c(Cl)c3)cc21 (stereo not drawn),11.2µM,-,-,?
O=C(N/N=C/c1ccccc1[N+](=O)[O-])c1cccs1,-,-,?,-
O=C(NC1CCCC1)c1cc(-c2ccccc2O)on1,-,-,2.8µM,-
COC(=O)N/N=C\c1ccc(OC/C=C/c2ccccc2)cc1,-,-,7.1µM,-
O=C(/C=C/c1ccc2c(c1)OCO2)N1CCCCC1,-,-,3.55µM,-
OC(CNc1ccccc1)Cn1ccc2ccccc21 (stereo not drawn),-,-,-,11µM
Cc1ccc2c(c1)COc1c3ccc(C(=O)N[C@@H](CO)C(C)C)cc3nn1-2,-,-,6.31µM,-
COc1ccc(Cl)cc1NC(=O)CN(C(=O)c1ccco1)C1CCCCC1,-,-,-,10µM
COC(=O)c1ccc2c(=O)n(CCCCCC(=O)NCc3ccc(OC)cc3)c(=O)[nH]c2c1,-,.,.,-
Cc1ccc(NC(=O)N2CCCN(Cc3ccc(F)cc3)C2)cc1C,?,-,-,4µM
Clc1ccc(Cn2nc(-c3ccccc3)nc2-c2ccccc2)cc1,-,-,?,7.9µM
c1csc(-c2nc(N3CCCCC3)no2)c1,-,-,6.3µM,?
O=C(c1ccc(CS(=O)c2ccccc2Cl)o1)N1CCN(c2cccc(Cl)c2)CC1 (stereo not drawn),?,.,.,0.89µM

# From PubChem
